# Hits are enriched below; roughly 5.3% of the tested compounds scored in any of these assays.
# Tau fibril FP – tau fibrillization inhibition (FP); K18 P301L tau heparin fibrillization, Alexa594 FP, 6 h; P10636; 280,000 tested, 0.39% active; Potency, µM (doses to about 57.7 µM), for the others: top-dose activity, negative = inhibition, usual class: inhibitors; further: potency means the concentration at half of the fitted maximal effect; nearly all actives have a fitted effect of over 55% in size
# Target sequence (P10636 561-689 P618L limits assumed): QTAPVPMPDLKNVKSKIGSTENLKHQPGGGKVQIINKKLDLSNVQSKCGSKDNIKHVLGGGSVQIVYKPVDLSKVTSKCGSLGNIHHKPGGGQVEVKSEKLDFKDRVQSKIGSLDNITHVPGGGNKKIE
#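 Heparin (20 uM) drove fibril formation of recombinant tau K18 P301L, 15 uM unlabeled with 0.24 uM Alexa 594 label, for 6 hr at 37 C in 100 mM sodium acetate pH 7. Fluorescence polarization (555/632 nm) read 1 hr after 30 uM ThT.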
# Tau fibril ThT – tau fibrillization inhibition (ThT binding). P10636. recombinant tau K18 P301L, heparin-induced fibrillization, ThT fluorescence. Potency, µM (titrated, usually from 57.4 µM), without a hit: at the top dose activity, negative = inhibition, usual class: inhibitors. 270,000 tested, 2.1% active. AID 1460; further: potency means the concentration at half of the fitted maximal effect; nearly all actives have a fitted effect of over 55% in size
#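 In this qHTS, human K18 P301L tau is incubated with compound and heparin for 6 hr at 37 C, and Thioflavin T fluorescence then reports fibril load.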
# Tau fluor counter – counter-screen for tau fibril formation inhibitors; tau K18 P301L Alexa594 fluorescence, heparin fibrillization; AID 1463; 280,000 tested, 0.93% active; Potency, µM (titrated, usually from 57.7 µM), without a hit: top-dose activity change, negative = decrease; further: potency means the concentration at half of the fitted maximal effect; nearly all actives have a fitted effect of over 55% in size
#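 Human tau K18 P301L (15 uM unlabeled, 0.24 uM Alexa 594-labeled) in 100 mM sodium acetate pH 7 with 20 uM heparin, 6 hr at 37 C. ThT 30 uM added, 1 hr ambient; Alexa 594 FP and total fluorescence read at 555/632 nm.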
# Sfp PPTase inh – inhibitors of Bacillus subtilis Sfp phosphopantetheinyl transferase. Q9F4F7. Biochemical Sfp PPTase activity, qHTS. Potency, µM, without a hit: largest response in the series, negative = inhibition, most hits filed as inhibitors. 310,000 tested, 3.5% active. AID 1490;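 further: the enzyme is Sfp with the accession as filed and its product quenches rhodamine fluorescence; potency means the concentration at half of the fitted maximal effect; 0% = enzyme reaction without inhibitor and -100% = no enzyme wells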
#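 After 15 min at room temperature with compound, 15 nM Sfp received 5 uM rhodamine-CoA plus 12.5 uM BHQ-2-ybbR (50 mM Hepes pH 7.6, 10 mM MgCl2). Rate came from the fluorescence difference over 30 min, ex 525/em 598 nm.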
# KDM4E inh – blocks human JMJD2E demethylase activity; B2RXH2; JMJD2E catalytic domain, FDH-coupled NADH fluorescence (FDH is formaldehyde dehydrogenase); Potency, µM (doses to about 57.1 µM), for inactives: top-dose activity change, negative = inhibition, hits mostly inhibitors; 230,000 tested, 1.6% active; active means well fitted inhibition curve with a large enough effect, not every such curve was filed as active; inconclusive means small, poorly fitted or top-dose-only effect, or another doubt; inactive means no such curve, though single readings can be large or run the other way;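 further: potency means the concentration at half of the fitted maximal effect; 0% = wells with enzyme and -100% = buffer wells without enzyme; nearly all actives have a fitted effect of over 50% in size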
# Target sequence (B2RXH2 1-337 limits assumed): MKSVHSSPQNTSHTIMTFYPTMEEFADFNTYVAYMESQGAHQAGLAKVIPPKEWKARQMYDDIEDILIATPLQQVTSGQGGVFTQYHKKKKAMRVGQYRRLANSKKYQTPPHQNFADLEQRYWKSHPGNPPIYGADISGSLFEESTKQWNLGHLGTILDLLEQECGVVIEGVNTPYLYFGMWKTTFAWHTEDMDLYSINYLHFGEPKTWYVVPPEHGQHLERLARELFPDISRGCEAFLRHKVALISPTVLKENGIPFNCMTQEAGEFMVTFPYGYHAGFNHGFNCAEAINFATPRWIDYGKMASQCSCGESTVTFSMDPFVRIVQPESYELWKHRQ
# Coupling enz – counter-screen for Giardia aldolase inhibitors: coupling enzyme system. 290,000 tested, 0.67% active. AID 2472. coupling enzyme system counterscreen, AmpLite Red fluorescence. activity change, negative = inhibition, % at 58.2 µM, hits read low; in the data active means activity change below about -30%
#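 Final compound at 57.5 uM, incubated 10 min at RT with coupling enzyme reagent (glyceraldehyde-3-phosphate), then 20 min with substrate and AmpLite Red detection. Fluorescence read at 525/598 nm; tests interference with the coupling assay, not aldolase inhibition.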
# * marks the source's active call; other numbers are inactive results; ? = inconclusive; · = no result given; ! = a repeat was not active; [ ] = dose if it differs, or a comment. Unless noted, the call rests on the fitted dose curve; in most records, active means well fitted curve in the direction sought with a large enough effect; inconclusive means small, poorly fitted or top-dose-only effect, or another doubt; inactive means no such curve, though single readings can be large; an effect the other way counts as inactive or inconclusive. Unless noted, on the % scale 0 is the no-effect control and ±100 the full control effect.
SMILES,Tau fibril FP,Tau fibril ThT,Tau fluor counter,Sfp PPTase inh,KDM4E inh,Coupling enz
C/C1=C/C(=O)O[C@@H]2C[C@@H](CC[C@H](C)/C=C\CC1)O[C@@](O)(C1CSC(=O)N1)C2 (stereo not given in full),·,·,·,18.1%,·,-0.7
O=C(Nc1ccc2nc(-c3cccs3)c(-c3cccs3)nc2c1)NC1CC1,22.4µM*,?,?,10.8%,?,-0.6
C[C@H](N)C(=O)N[C@@H](C)C(=O)N[C@@H](Cc1ccccc1)C(=O)CCl,?,?,-27.6%,16.9%,·,·
Oc1cc(O)c2c(c1)OC(c1cc(O)c(O)c(O)c1)C(O)C2 (stereo not given),?,25.1µM*,?,-77.3%,1.41µM*,-19.2
C=C(CC1(C(C)NP(=O)(c2ccccc2)c2ccccc2)CC1)c1ccccc1 (stereo not given),10.6%,?,-13.2%,-10.3%,-8.4%,-1.5
Oc1cc[c]([Hg][Cl])cc1,·,·,·,0.0562µM*,·,·
O=C1NC(=O)C(=C/C=C/c2coc3ccc(Br)cc3c2=O)C(=O)N1,?,7.94µM*,-19.6%,-14.3%,-6.4%,6.0
O=C(Nc1ccc(Oc2ccccc2)cc1)c1ccc(F)c(S(=O)(=O)N2CCN(c3cccc(Cl)c3)CC2)c1,?,3.6%,-0.5%,·,·,·
CCOc1ccc(Cc2c(O)[nH]c(=O)[nH]c2=O)cc1,25.1µM*,28.2µM*,-14.4%,20µM*,-22.5%,-15.8
[O-]/[N+](=C/c1cccnc1)c1ccc(Br)cc1,?,28.2µM*,-20.3%,12.6µM*,-3.4%,-4.7
Cc1nn(C)c(C)c1-c1cccc2c1CCC(N(C)C)C2 (stereo not given),-6.0%,-9.8%,-8.8%,-0.1%,·,-0.6
Fc1ccc(C(OCCN2CCCC2)c2ccc(F)cc2)cc1,-0.3%,3.2%,9.1%,3.0%,7.8%,3.2
C/C=C1/C[N@@+]2(C)CC[C@]34C(=C(C=O)[C@H]1C[C@H]32)Nc1ccccc14,-2.0%,-2.3%,2.7%,?,·,·
Fc1ccc(C(OCCN2CCN(C/C=C/c3ccccc3)CC2)c2ccc(F)cc2)cc1,3.5%,?,-21.0%,44.7µM*,·,·
COC(=O)C1(C)C=C2C(=C(C)C(=O)C2C)CN1 (stereo not given),-0.1%,-10.4%,-5.9%,7.2%,?,-5.9
CCOC(=O)c1c(C)n(Cc2ccco2)c2ccc(O)cc12,6.8%,-9.3%,-14.6%,44.7µM*,-15.8%,0.3
CN1C[C@H](C(=O)N[C@]2(C)O[C@]3(O)[C@H]4CCCN4C(=O)[C@H](Cc4ccccc4)N3C2=O)C[C@H]2c3cccc4[nH]cc(c34)C[C@@H]21,·,·,·,3.1%,-5.1%[25.5 µM],0.9
CCN1C[C@]2(COC)CC[C@H](OC)[C@@]34C5C[C@@H]6[C@@H](OC)C[C@@]7(OCO[C@@]7([C@@H](O)C23)[C@@H]14)C5[C@H]6OC (stereo not given in full),-0.9%,2.7%,3.1%,7.3%,·,·
C=CCN1C(=O)NC(=O)/C(=C/c2ccc(N(C)C)c(Br)c2)C1=O,?,?,-26.5%,50.1µM*,-23.6%,-6.4
C[C@@H]1Cc2c(Cl)cc(C(=O)N[C@H](Cc3ccccc3)C(=O)O)c(O)c2C(=O)O1,·,·,·,6.3%,·,9.5
O=c1[nH]c(=S)[nH]c(O)c1N=Nc1ccc(S(=O)(=O)N2CCOCC2)cc1,-6.9%,?,-7.4%,-18.4%,-5.8%,2.4
C/C(=N\NC(N)=O)c1c(O)n(C)c(=O)n(C)c1=O,-7.8%,-14.7%,-5.5%,56.2µM*,9.3%,0.5
CC[C@@]1(O)C(=O)OCc2c1cc1n(c2=O)-c2cc3ccccc3nc2C1,1.9%,-4.9%,2.2%,1.0%,·,-3.8
CC(C)C1C(=O)O[C@@H]2CCN3CC=C(COC(=O)[C@](C)(O)[C@]1(C)O)[C@H]23 (stereo not given in full),·,·,·,23.0%,·,0.6
O=C1C(I)=CC(=C(c2cc(I)c(O)c(I)c2)c2ccccc2C(=O)O)C=C1I,·,·,·,31.6µM*,·,·

# Source: PubChem (National Center for Advancing Translational Sciences (NCATS))
